Data taken from the supplement of paper PMC10681739.

Columns and labels:
[1] = target: T1, ETS1 (UniProt P14921); experiment: ETS1 binding intensity (PBM fluorescence), ETS1 alone (arbitrary fluorescence units); higher = stronger binding; settings: ETS1 concentration 1 nM; RUNX1 concentration 0 nM
T1 sequence: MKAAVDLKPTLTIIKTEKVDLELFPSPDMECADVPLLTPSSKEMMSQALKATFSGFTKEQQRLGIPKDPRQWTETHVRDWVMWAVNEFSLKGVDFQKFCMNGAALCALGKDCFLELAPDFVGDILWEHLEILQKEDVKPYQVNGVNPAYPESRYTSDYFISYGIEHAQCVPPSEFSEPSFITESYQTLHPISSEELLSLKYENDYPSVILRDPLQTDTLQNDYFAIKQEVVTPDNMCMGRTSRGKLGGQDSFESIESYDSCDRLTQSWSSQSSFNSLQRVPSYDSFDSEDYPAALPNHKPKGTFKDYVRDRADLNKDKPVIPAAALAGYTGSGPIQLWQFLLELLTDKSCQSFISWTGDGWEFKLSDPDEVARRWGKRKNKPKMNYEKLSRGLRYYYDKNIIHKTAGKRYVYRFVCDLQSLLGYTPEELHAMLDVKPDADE

[2] = target: RUNX1 (UniProt Q01196); experiment: RUNX1 binding intensity (PBM fluorescence), RUNX1 alone (arbitrary fluorescence units); higher = stronger binding; settings: RUNX1 concentration 2 nM; ETS1 concentration 0 nM
Chain of RUNX1 (Q01196 whole entry): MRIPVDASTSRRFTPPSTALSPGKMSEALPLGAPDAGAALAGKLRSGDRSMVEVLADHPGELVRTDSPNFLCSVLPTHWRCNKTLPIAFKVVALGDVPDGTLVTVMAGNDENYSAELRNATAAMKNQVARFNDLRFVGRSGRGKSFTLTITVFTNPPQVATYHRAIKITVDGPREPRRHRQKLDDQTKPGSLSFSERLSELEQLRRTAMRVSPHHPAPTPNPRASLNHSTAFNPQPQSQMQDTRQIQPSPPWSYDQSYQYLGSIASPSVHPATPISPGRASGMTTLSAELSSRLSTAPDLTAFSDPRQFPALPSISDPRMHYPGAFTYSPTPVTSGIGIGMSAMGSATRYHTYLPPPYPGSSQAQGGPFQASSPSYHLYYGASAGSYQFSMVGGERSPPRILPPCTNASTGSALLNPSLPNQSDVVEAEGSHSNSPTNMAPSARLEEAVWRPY
Protocol: (§1)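 Cooperative gcPBM on 36-bp genomic probes with neighbouring ETS1 and RUNX1 sites. Recombinant human RUNX1 (2 nM) was incubated alone or with ETS1 (25 nM) and detected with anti-RUNX1 antibody plus Alexa488 secondary. Values are medians over 4 replicate spots; the RUNX1+ETS1 data were normalised to the RUNX1-only data. The probes sit in constant array flanks that are not printed.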

[3] = target: T1, ETS1; experiment: ETS1 binding intensity (PBM fluorescence) in presence of RUNX1, normalised to ETS1-only experiment (arbitrary fluorescence units); higher = stronger binding; settings: ETS1 concentration 1 nM; RUNX1 concentration 25 nM
[4] = target: RUNX1 (UniProt Q01196); experiment: RUNX1 binding intensity (PBM fluorescence) in presence of ETS1, normalised to RUNX1-only experiment (arbitrary fluorescence units); higher = stronger binding; settings: RUNX1 concentration 2 nM; ETS1 concentration 25 nM
Protocol: as §1
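Wherever RUNX1 binding intensity (PBM fluorescence) in presence of ETS1, normalised to RUNX1-only experiment is given: Full-length recombinant human ETS1 or RUNX1 bound to double-stranded 36-bp genomic probes on microarrays, detected by protein-specific primary antibody and Alexa488 secondary, spot fluorescence as median of four replicate spots.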
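Wherever RUNX1 binding intensity (PBM fluorescence), RUNX1 alone is given: Full-length recombinant human RUNX1 bound to double-stranded 36-bp genomic probes on a high-density microarray, scored as Alexa488 fluorescence per spot via anti-RUNX1 antibody, median of four replicate spots.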

Row | Sequence | ETS1 binding intensity [1] | RUNX1 binding intensity [2] | ETS1 binding intensity [3] | RUNX1 binding intensity [4]
1 | GCCCCCATGCTTCCTGTTGTGGGAGATGAAGTGTGG | 1710 | 878 | 1710 | 1650
2 | GGGGTCAGGAAATGGGTGTGCCGCGGGTAAGGCGCT | 949 | 733 | 921 | 984
3 | TGGGCAAGATATCCTGGAAGTGGTTAAAAAAAATTA | 687 | 739 | 1050 | 1060
4 | TCGGCGGATATGAAAAAAAGTCCGTGGTCACGTGCA | 475 | 730 | 582 | 877
5 | GGGTGCTTCCTATAAACAATGACTCATTACCGCACT | 425 | 920 | 474 | 976
6 | CCCCTCGCCCTTCCGCATTGCGGGTTACTTCGGTTG | 521 | 1900 | 591 | 3510
7 | GGAGGGGAGCAGGAAGCTGAGGTTTTGTGAGTCAGA | 1090 | 753 | 2490 | 1070
8 | CGATGCTTCCGGCCTCCTATTGGGTGGTTTCTTGGC | 895 | 789 | 1050 | 2040
9 | TGTCATCCCGGAAACTGATAACAAGACCGCGAGTCA | 1910 | 807 | 2530 | 1450
10 | CCGTGGAAGGAAACGCTGCCAACCGCAACAGAAATG | 479 | 1700 | 2770 | 3550
11 | ATCTTCCGTAGCAGTCAGGTGTTTTGTGGTTTGCAG | 460 | 1490 | 1300 | 2670
12 | GACATATCCTGCATTCTCAGAAAAACCACAGGCTAG | 391 | 1290 | 1050 | 2000
13 | CAACGGCGTAGCCGGAAGTCAGTGGTTTTCGCCCCA | 12100 | 721 | 18200 | 1650
14 | AGAAGCAGGCATGCAGGATGTGGTTAGTGCATGGTA | 2230 | 900 | 17400 | 3740
15 | GAGCCGGAAGTGAAGGAGGGCTTGTGGGAGATGGAG | 2710 | 713 | 3090 | 1210
16 | CAGAGGACAGGATGCCAACCCCAAAACCGCAGCGAC | 733 | 4020 | 6200 | 9280
17 | CAGTCAAGAGGAAATTATAAACCACTGCCTCTTTGA | 599 | 833 | 744 | 909
18 | GGCAACCGGCCCCGGAAGTTGCGGCAGGTGCGTCCA | 5780 | 685 | 8090 | 1640
19 | CCTGCCTTCCGTCTTCCAGGCAGAACCACAGAGAGG | 432 | 1180 | 481 | 1230

Row | Sequence | ETS1 binding intensity [1] | RUNX1 binding intensity [2] | ETS1 binding intensity [3] | RUNX1 binding intensity [4]
20 | GCCCACTTCCTGCCGTAAGAGAAAACCACTAACACA | 890 | 1970 | 2190 | 4760
21 | CAAGCTGGCAGGAAGCGCGGTGCAACCACAAGAGTC | 1870 | 765 | 6690 | 1260
22 | AATCATTTCCTGCCCTAACGTTTGTGGTCTGCCTAG | 728 | 832 | 1720 | 2760
23 | CCACCGTCCCCGGAAATAACCGCGCCTGCCTCTCAA | 1940 | 1330 | 3290 | 2090
24 | GGAGCGCGCCGGAAACGCGCGGCTGCGGCCCGGGAG | 4280 | 722 | 4330 | 1320
25 | GTCTTACTTCCTGTCCCCGCCCACCGCGACTGTCTT | 2560 | 1740 | 3520 | 3600
26 | AGAAGCTTCTACAGGAAACCACTAATGGAGACAGAG | 1440 | 782 | 1970 | 958
27 | AGGGAGCCCTCCATTTCCTGCCCACATTTGTCACCT | 2360 | 1240 | 2060 | 2260
28 | CGGGTTGGGCAGGAAGCAGCATGACCGCAGTGGGTC | 1740 | 959 | 17000 | 3250
29 | TACTACTTACCAGCAGGATGTGGTCCCTGCCCACTG | 3230 | 809 | 7040 | 1250
30 | GTCTTAGGTCGGAAGTCTGTGGTCCCTGTTCACATG | 796 | 835 | 910 | 953
31 | TTTTCTTTCCTAGGAAGTGGTTGCTGGGTTCTGAGG | 785 | 831 | 721 | 872
32 | TCAGAGACTTCCGCTCAGCAGCAGCTGCGGCCAGGC | 966 | 671 | 1330 | 1850
33 | CAGTGCCAGCCGGAACTTGTGGTTCGGACCGTGGGT | 882 | 1040 | 2100 | 1420
34 | AGCTGCTGTTTTCCGGCTGCGGCACTGGATGAAGGA | 498 | 711 | 422 | 1350
35 | TTCTATCCTGCCTTGCATGTCTTTAACCACACTGAG | 396 | 1800 | 489 | 1720
36 | GCACTTCCGGAGCCGGGCGTCTACAGACCGCGGCCA | 868 | 804 | 1050 | 2190
37 | AGTACGATGGGAGGAAGTGGTTTGTAAGAGGAGGAC | 1740 | 640 | 3390 | 1490
